About 79,000 compounds went through this panel and 15% of them were active in at least one assay; those are over-represented in the sample as a whole. The source made the active and inactive calls. Rule as the data show it: active = growth inhibition above about 70%; inactive = the rest.

The assay can be described thus: NCI Yeast Anticancer Drug Screen. Data for the bub3 strain (AID 167). The conditions noted are these: S. cerevisiae bub3 mutant strain, at 50.0 µM, hits give high values. The essentials: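 In this screen, a yeast mutant lacking normal mitotic checkpoint function is challenged with compound. Relative growth versus vehicle gives the inhibition value.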
With `CN(C)S(=O)(=O)c1ccc(Cl)cc1`, the growth inhibition was -0.2% (inactive).

In the case of `COc1cc([N+](=O)[O-])c(C)cc1Br`, the growth inhibition is -10.5% (inactive). The figure for `Cc1cc(C)c(S(=O)(=O)c2cccs2)c(C)c1` is 5.25% (inactive); for `Cc1ccc(C(C)C)c(OC(=O)NCCCCCCNC(=O)Oc2cc(C)ccc2C(C)C)c1` it is -7.2% (inactive). The figure for `O=C1c2ccccc2SC[C@@H]2CCCN12` is 3.35% (inactive).

`CCCCCCCCCCCCCCCCCCN(C)CC(COC)OP(=O)([O-])OCC[N+](C)(C)C` (stereo not drawn): the growth inhibition was 0.25% (inactive). The figure for `Cc1ccc(C(O)/C(=N/N)c2nc3ccc([N+](=O)[O-])cc3[nH]c2=O)cc1` (stereo not drawn) is -9.4% (inactive); for `Cc1cc2c(=O)cc(-c3ccccc3)oc2c(C(=O)O)c1C` it is -4.65% (inactive).

For `NC(=O)CSCC(=O)O`, the growth inhibition was -23.2% (inactive).

Take `CCn1c2ccccc2c2cc(N)c(N=Nc3ccc(-c4ccc(N)c(OC)c4)cc3OC)cc21`: the growth inhibition is -4% (inactive). The figure for `O=C(Nc1cccc(C(=O)NCCCO)c1)/C(=C/c1ccccc1)NC(=O)c1ccccc1` is -2.4% (inactive); for `O=c1ccc(-c2ccccc2)n[nH]1` it is -25.8% (inactive); for `CCc1ccc(N=Nc2c(F)c(F)c(N)c(F)c2F)cc1` it is 0.55% (inactive). The figure for `Nc1cc(=O)n(-c2ccccc2)nc1Cl` is 3.1% (inactive). For `Oc1ccccc1C1SC(c2ccccc2O)SC(c2ccccc2O)S1` (stereo not drawn) the value was 97% (active); for `O=C(Nc1cccc2ccccc12)O/N=C/c1ccccn1`, -7% (inactive). Take `CC(C)(C)[N+](=O)[O-]`: the growth inhibition was 1.4% (inactive). For `N#CCN1CCOCC1` the value was 10.2% (inactive).

Values taken from PubChem BioAssay (NCI).
